Assay results taken from PubChem BioAssay (NCATS).
Inconclusive results are not listed. A call without a number means that no potency is given here. A number with no mark means an inactive call. The source made the active and inactive calls. Calls follow the shape of the dose curve; as a rule, active = well fitted inhibition curve with a large enough effect; inconclusive = small, poorly fitted or top-dose-only effect; inactive = flat fitted curve, though single readings scatter.

Experiment: P-glycoprotein substrates identified in KB-8-5-11 adenocarcinoma cell line, qHTS therapeutic library screen (AID 1346987); also: nearly all actives have a fitted effect of over 65% in size
Details: KB-8-5-11 (P-gp overexpressing) viability, CellTiter-Glo, 72 h; series mostly up to 44.5 µM
Summary of the method: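 P-gp-mediated resistance screen: KB-8-5-11 cells treated 72 h with compounds in dose-response. CellTiter-Glo viability.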

SMILES | Potency | activity change, negative = cytotoxicity
CC(C)CCNc1ncccc1C(=O)N1CCN(Cc2ccccc2)CC1 | inactive | –
O=C(Nc1cccc2cccnc12)c1ccc(N2C(=O)[C@@H]3C4C=CC(C4)[C@@H]3C2=O)cc1 | inactive | –
CCC(C)C(C(=O)OCC[N+](C)(CC)CC)c1ccccc1 (configuration not stated) | inactive | –
Cn1ncc2cc(-c3cnc(N)c(Cl)c3N3CCC4(CCNC4=O)CC3)ccc21 | inactive | –
CNc1cccc(CCOc2ccc3c(c2)CN(CC(F)(F)F)C(=O)[C@H](CC(=O)O)C3)n1 | inactive | –
COC(=O)CC[C@@H](C)C1CCC2C3CCC4C[C@H](OC(C)=O)CCC4(C)C3C[C@H](O)C21C (some centres not stated) | inactive | –
COC1C=C(C)C(O)(CO)C2(C)CCCC(C)(C)C12 (configuration not stated) | inactive | –
CCC(C)C(=O)OC1C(C)C2(O)C(C=C(CO)CC3(O)C(=O)C(C)=CC32)C2C(C)(C)C12OC(=O)C(C)C (configuration not stated) | inactive | –
COc1c(C(O)CC(C)C)ccc2c1C(=O)OCc1cc(C)cc(O)c1O2 (configuration not stated) | inactive | –
CS/C=C/C(=O)O[C@@H]1CCC2=CC(=O)C(=C(C)C)C[C@]2(C)[C@H]1C | inactive | –
COc1cc(C(=O)O)ccc1NC(=O)C1NC(CC(C)(C)C)C(C#N)(c2ccc(Cl)cc2F)C1c1cccc(Cl)c1F (configuration not stated) | inactive | –
CC(=O)N[C@H]1[C@H](O[C@H]2CC[C@@]3(C)C(CC[C@]4(C)C3CC=C3C5CC(C)(C)CC[C@]5(C(=O)O)C(O)C[C@]34C)C2(C)C)O[C@H](CO[C@@H]2O[C@H](C)[C@H](O)[C@H](O)[C@H]2O[C@@H]2OC[C@@H](O)[C@H](O)[C@H]2O)[C@@H](O)[C@@H]1O (some centres not stated) | – | -2.51% [at 9.29 µM]
